ID4 SMM: ID4 (human) binding. P47928. 31,000 tested, 1.2% active. small molecule microarray, Flag-ID4 binding, fluorescence F/B. calls only; call rule not given here;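 further: a binder raises fluorescence above local background on the spot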
Target sequence (P47928 whole entry, looked up): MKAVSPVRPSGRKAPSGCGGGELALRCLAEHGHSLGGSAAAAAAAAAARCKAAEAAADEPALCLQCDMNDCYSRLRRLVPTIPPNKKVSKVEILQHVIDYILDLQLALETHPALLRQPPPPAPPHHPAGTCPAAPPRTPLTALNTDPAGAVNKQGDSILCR
Of the large screens only hits and unclear results are named; the others gave an inactive call. Only a selection was taken, and hits are over-represented in it overall.

CCn1c(SCC(=O)Nc2ccc3c(c2)OCCO3)nnc1-c1ccccc1O	none
Cc1cccc(CSc2nc3c(c(=O)[nH]2)C(C(C)C)C2=C(CC(C)(C)CC2=O)N3)c1 (stereo not drawn)	none
COCCOC(=O)N1C(=O)[C@@]2(c3ccccc31)[C@H](c1ccccc1OCCO)N1[C@H](c3ccccc3)[C@H](c3ccccc3)OC(=O)[C@H]1[C@@H]2C(N)=O	ID4 SMM active
CC(Oc1ccc(Cl)cc1Cl)C(=O)Nc1cc(-c2nc3ccccc3o2)ccc1Cl (stereo not drawn)	none
C[C@H]1CCCCO[C@@H](CN(C)C)[C@@H](C)CN([C@@H](C)CO)C(=O)c2cc(NC(=O)Nc3ccc4c(c3)OCO4)ccc2O1	none
CCCn1c2ccccc2c2nnc(SCC(=O)O)nc21	none
Cc1c(Cl)cccc1NC(=O)Nc1cccc(Cn2cccn2)c1	none
Cc1cc(Cl)ccc1NC(=O)CNS(=O)(=O)c1ccc(Br)cc1	none
COC(=O)CSc1nnc(-c2cc(OC)c(OC)c(OC)c2)n1C	none
Cc1c(C=Nc2ccc(C(C)C)cc2)sc2ccccc12	none
CNC[C@H]1Oc2ccc(NS(C)(=O)=O)cc2C(=O)N([C@H](C)CO)C[C@@H]1C	ID4 SMM active
CN1C(=O)C(O)(CC(=O)c2ccco2)c2cc(Cl)ccc21 (stereo not drawn)	none
CNC[C@H]1Oc2ccc(NS(=O)(=O)c3ccccc3)cc2C(=O)N([C@H](C)CO)C[C@H]1C	none
CNC[C@@H]1Oc2ccc(NC(=O)Nc3ccc4c(c3)OCO4)cc2C(=O)N([C@H](C)CO)C[C@H]1C	ID4 SMM active
COC(=O)C(C)Sc1nnc2c3ccccc3n(Cc3ccccc3)c2n1 (stereo not drawn)	ID4 SMM active
N#CCCN(Cc1ccco1)S(=O)(=O)c1ccccc1	none
O=C(Nc1ccccc1C(=O)O)c1cccc(NS(=O)(=O)c2ccc(Cl)cc2)c1	none
C[C@@H]1CN([C@H](C)CO)C(=O)c2cc(NS(C)(=O)=O)ccc2O[C@H]1CN(C)C	none
O=C1CC2(CCCC2)CC(=O)N1CCCCN1CCN(c2ncccn2)CC1	none
O=C(CSc1nnc(-c2ccccc2)o1)Nc1cccc(Br)c1	none
CNC[C@@H]1Oc2ccc(NS(=O)(=O)c3ccccc3)cc2C(=O)N([C@@H](C)CO)C[C@@H]1C	none
COCCOC(=O)N1C(=O)[C@@]2(c3ccccc31)[C@H](c1ccc(O)cc1)N1[C@H](c3ccccc3)[C@H](c3ccccc3)OC(=O)[C@H]1[C@@H]2C(N)=O	none
O=C(O)CCc1nn2c3ccccc3n(CCN3CCCCC3)c2nc1=O	ID4 SMM active
O=C(CCSc1nnc(-c2ccccc2)o1)Nc1ccc(F)cc1	none
COc1ccc(C(=O)CSc2nc3nc(C)cc(C)c3c(=O)[nH]2)cc1OC	none
CCc1nc(SCC(=O)Nc2c(Cl)cccc2Cl)c(C#N)c(C(F)(F)F)c1C	none
COC(=O)c1cc(OC)c(OC)cc1NC(=O)CN1CCCCC1	none
COc1ccc(Cl)cc1N(CC(=O)Nc1ccccc1Br)S(C)(=O)=O	none
CC(=O)c1cccc(NC(=O)CSc2nc(-c3ccccc3)c(-c3ccccc3)o2)c1	none
COc1ccc(OC)c(NC(=O)CN2CCC(C(N)=O)(N3CCCCC3)CC2)c1	none
Cc1cc(C(F)(F)F)nc(SCC(=O)Nc2ccccc2C(F)(F)F)n1	none
Cc1ccc(C(=O)Nc2ccccc2C(=O)NCc2ccco2)cc1[N+](=O)[O-]	none
Cc1ccc(-c2nn(-c3ccc(C)cc3)c3c2cnc2c(F)cccc23)cc1	none
COCC(=O)Nc1ccc2c(c1)[C@@H]1C[C@H](CC(=O)NC3CCCC3)O[C@@H](CO)[C@@H]1O2	none
O=C(O)CCCCCCC(=O)Nc1ccc(C2CC(CSc3nc(-c4ccccc4)c(-c4ccccc4)o3)OC(c3ccccc3)O2)cc1 (stereo not drawn)	ID4 SMM active
CNC[C@H]1Oc2ccc(NC(=O)Nc3ccc(F)cc3)cc2C(=O)N([C@@H](C)CO)C[C@H]1C	none
COC(=O)c1cc(OC)c(OC)cc1NC(=S)N1CCC(C(N)=O)(N2CCCCC2)CC1	ID4 SMM active
CNC[C@@H]1OCCCC[C@H](C)Oc2ccc(NC(=O)Nc3ccc4c(c3)OCO4)cc2C(=O)N([C@H](C)CO)C[C@@H]1C	none
CNC[C@@H]1Oc2ccc(NS(C)(=O)=O)cc2C(=O)N([C@@H](C)CO)C[C@H]1C	ID4 SMM active
O=S1(=O)c2cccc3cccc(c23)N1CCCN1CCN(c2ccc(F)cc2)CC1	none
O=C(CSc1nc(O)cc(=O)n1-c1ccccc1)Nc1ccc2ccccc2c1	none
Cc1ccc(C(C)C)c(OCC(=O)Nc2sc3c(c2C(N)=O)CCC(C)C3)c1 (stereo not drawn)	none
c1cnc(SCCCCOc2ccc3c(c2)CCC3)nc1	none
CC(C)c1ccc(NC(=O)CN(C)S(=O)(=O)c2ccc3ccccc3c2)cc1	none
CC(C)=CCc1c(O[C@@H]2O[C@H](CO)[C@@H](O)[C@H](O)[C@H]2O)cc(O)c2c1O[C@H](c1ccc(O)cc1)CC2=O	none
Cc1cc(C)c2c(=O)[nH]c(SCC(=O)N3CCOCC3)nc2n1	ID4 SMM active
CNC[C@H]1OCCCC[C@@H](C)Oc2ccc(NC(=O)Nc3ccc4c(c3)OCO4)cc2C(=O)N([C@@H](C)CO)C[C@H]1C	ID4 SMM active
CNC[C@@H]1Oc2ccc(NC(=O)Nc3ccc(F)cc3)cc2C(=O)N([C@H](C)CO)C[C@@H]1C	none
CC(=O)Nc1cccc(NC(=O)c2cccc(Cn3cc(Cl)cn3)c2)c1	none
O=C(O)C[C@H]1C[C@@H]2c3cc(NC(=O)CC4CC4)ccc3O[C@@H]2[C@@H](CO)O1	none
O=C(O)c1cc(NC(=O)C2CC=CCC2C(=O)O)ccc1Cl (stereo not drawn)	ID4 SMM active
COCCOC(=O)N1C(=O)[C@@]2(c3cc(C#CCNC(N)=O)ccc31)[C@H](c1ccccc1OCCO)N1[C@H](c3ccccc3)[C@H](c3ccccc3)OC(=O)[C@H]1[C@@H]2C(N)=O	none
CCOc1ccc(NC(=O)C2CC=CCC2C(=O)O)cc1 (stereo not drawn)	none
CCn1c2ccccc2c2nnc(SCC(N)=O)nc21	none
CNC[C@H]1Oc2ccc(NC(=O)Nc3ccc4c(c3)OCO4)cc2C(=O)N([C@@H](C)CO)C[C@@H]1C	none
CNC[C@H]1Oc2ccc(NS(=O)(=O)c3ccccc3)cc2C(=O)N([C@@H](C)CO)C[C@H]1C	none
O=C1c2ccccc2C(Nc2ccc(S(=O)(=O)N3CCOCC3)cc2)N1Cc1ccccc1Cl (stereo not drawn)	none
COC(=O)c1ccccc1NC(=O)CSc1nc(-c2ccc(F)cc2)cs1	none
CCn1nccc1C(=O)Nc1nc2ccccc2n1CCN1CCCCC1	none
O=C(Cn1c2ccccc2n2nc(-c3ccccc3)nc12)c1cccs1	none
O=C(COc1cc(O)c2c(=O)c3ccccc3oc2c1)c1ccc(Cl)cc1	none
Cc1cc(C)c2c(=O)[nH]c(SCC(=O)c3ccccc3)nc2n1	none
CNC[C@H]1Oc2ccc(NC(=O)Nc3ccc4c(c3)OCO4)cc2C(=O)N([C@@H](C)CO)C[C@H]1C	ID4 SMM active
Cc1scc(C(=O)Nc2cccc(Cn3cccn3)c2)c1-c1ccccc1	ID4 SMM active
C[C@H](CO)N1C[C@H](C)[C@@H](CN(C)C)Oc2ccc(NC(=O)Nc3ccc4c(c3)OCO4)cc2C1=O	none
O=C(CC1CC1)Nc1ccc2c(c1)[C@@H]1C[C@H](CC(=O)NC3CCCC3)O[C@H](CO)[C@@H]1O2	ID4 SMM active
Cc1cc(C(=O)O)ccc1NC(=O)C1CC=CCC1C(=O)O (stereo not drawn)	none
CCOC(=O)C1C(=O)C(=O)Nc2ccccc21 (stereo not drawn)	none
NC(=O)CN(Cc1ccc(Cl)c(Cl)c1)S(=O)(=O)c1ccc(Br)cc1	none
COC(=O)c1cc(C)sc1NC(=S)NCCc1ccccc1OC	none

Source: PubChem BioAssay (Broad Institute)
